{
  "source": "PubChem BioAssay AID652067",
  "about": "(The Scripps Research Institute Molecular Screening Center, 2013)",
  "note": "Out of some 370,000 compounds screened, about 5,400 (1.5%) were called active.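 The calls were made as follows: active = activation above the mean of all tested compounds plus 3 SD (cut at about 5.5% in these data); inactive = the rest.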 The entries come from a sample that favours actives as a whole.",
  "data": [
    {"tested_on": "DAF-12 nuclear receptor (Haemonchus contortus)", "assay": "H. contortus DAF-12 nuclear receptor activators, primary screen, cell-based, luminescence, HEK293, lit1-tk-luc reporter (AID 652067);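 also: 100% = response to 3 µM Δ7-dafachronic acid high control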", "details": "HEK293 hcDAF-12 lit1-tk-luc reporter, at 6.8 µM, active compounds read high", "values": [
      {"smiles": "Cc1ccccc1CCC[C@@H](CC1CCCCC1)CN(C)C(=O)Oc1ccccc1", "activation": "4.88% (inactive)"},
      {"smiles": "CN(C)CC1CCCCC1OC(=O)c1ccc(Cl)c(Cl)c1", "note": "(stereo not given)", "activation": "0.25% (inactive)"},
      {"smiles": "CCCCCn1c(=O)c(C(=O)Nc2c(C)n(C)n(-c3ccccc3)c2=O)c(O)c2ccccc21", "activation": "-0.09% (inactive)"},
      {"smiles": "COc1ccc2c(c1)NP(=S)(c1ccccc1)N2", "note": "(stereo not given)", "activation": "13.1% (active)"},
      {"smiles": "CN1CCN(/N=C/c2c[nH]c3ccccc23)CC1", "activation": "1.53% (inactive)"},
      {"smiles": "CCCCCn1c(=O)c(C(=O)NCc2ccccc2)c(O)c2ccccc21", "activation": "-0.29% (inactive)"},
      {"smiles": "CS(=O)(=O)N1CCC2CCNC2C1", "note": "(stereo not given)", "activation": "-0.6% (inactive)"},
      {"smiles": "CCCCn1c(=O)c(C(=O)Nc2ccccc2Cl)c(O)c2ccccc21", "activation": "5.68% (active)"},
      {"smiles": "COc1ccc(C(=O)CC2C(=O)N(C)C(=O)N(C)C2=O)cc1", "activation": "0.97% (inactive)"},
      {"smiles": "COP(=O)(Sc1ccccc1)C(Cc1ccccc1)NC(=O)OCc1ccccc1", "note": "(stereo not given)", "activation": "-1.13% (inactive)"},
      {"smiles": "CN(c1ccccc1)c1ccc([N+](=O)[O-])c2nonc12", "activation": "-1.36% (inactive)"},
      {"smiles": "CCOc1ccc(C2SCC(=O)Nc3c2c(C)nn3C2CCOC(C)(C)C2)cc1", "note": "(stereo not given)", "activation": "-2.48% (inactive)"},
      {"smiles": "Cc1ccc(C2CN(C)CC2C(=O)c2ccc(F)cc2)cc1", "note": "(stereo not given)", "activation": "0.06% (inactive)"},
      {"smiles": "CCC/C(=N\\O)c1c[nH]c2ccccc12", "activation": "6.34% (active)"},
      {"smiles": "COc1ccc(C(=O)C2CN(C)CC2C(=O)c2ccc(OC)cc2)cc1", "note": "(stereo not given)", "activation": "8.46% (active)"},
      {"smiles": "CNP1(NC)=Nc2nn(-c3ccccc3)c(N)c2C(c2ccccc2)=N1", "activation": "-1.95% (inactive)"},
      {"smiles": "COc1ccc(-c2nc(CS(=O)CC(=O)N3CCC4(CC3)OCCO4)c(C)o2)cc1", "note": "(stereo not given)", "activation": "-0.05% (inactive)"},
      {"smiles": "O=C(CCN1CCCCC1)NCC(=O)Nc1ccc(Br)cc1C(=O)c1ccccc1", "activation": "-0.6% (inactive)"},
      {"smiles": "CO[C@H]([C@H](C)/C=C/N(C)C=O)[C@@H](C)C(=O)CC[C@H](C)[C@H](O)[C@H](C)[C@H]1OC(=O)/C=C/C(C)=C/[C@H](O)[C@H](OC)C[C@@H]2C=CC[C@@H](C[C@H](OC)[C@@]3(CO3)[C@@H](OC)C[C@@H](OC)[C@@H]1C)O2", "activation": "0.14% (inactive)"},
      {"smiles": "Cc1cc(C)c2c(c1)NP(=S)(c1ccccc1)N2", "note": "(stereo not given)", "activation": "4.47% (inactive)"}
    ]}
  ]
}
